A selection: hits, their analogues and other compounds. The true share with any hit is near 3.6%.
WT yeast gro inh: growth inhibition of WT yeast, mitochondrial fusion screen. 190,000 compounds, 2.1% hits. mitochondrial fusion phenotypic screen, WT strain. inhibition, % at 10 µM; in the data active means inhibition above about 58%; tested in S. cerevisiae
DAT uptake mod: human DAT dopamine uptake with cocaine, either direction; LLC-PK1 hDAT cells, [14C]-dopamine uptake with cocaine IC80; actives deviate in either direction; B-score at 10 µM; 110,000 compounds, 1.3% hits; AID 449768;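 active means Z score or B-score, a plate-position-corrected score, falls beyond the plate's 99.7% confidence bounds, in either direction; inactive means both scores lie inside the 99.7% bounds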;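 further: scored against the spread of the other compound wells on the same plate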
Target sequence (Q01959 whole entry, looked up): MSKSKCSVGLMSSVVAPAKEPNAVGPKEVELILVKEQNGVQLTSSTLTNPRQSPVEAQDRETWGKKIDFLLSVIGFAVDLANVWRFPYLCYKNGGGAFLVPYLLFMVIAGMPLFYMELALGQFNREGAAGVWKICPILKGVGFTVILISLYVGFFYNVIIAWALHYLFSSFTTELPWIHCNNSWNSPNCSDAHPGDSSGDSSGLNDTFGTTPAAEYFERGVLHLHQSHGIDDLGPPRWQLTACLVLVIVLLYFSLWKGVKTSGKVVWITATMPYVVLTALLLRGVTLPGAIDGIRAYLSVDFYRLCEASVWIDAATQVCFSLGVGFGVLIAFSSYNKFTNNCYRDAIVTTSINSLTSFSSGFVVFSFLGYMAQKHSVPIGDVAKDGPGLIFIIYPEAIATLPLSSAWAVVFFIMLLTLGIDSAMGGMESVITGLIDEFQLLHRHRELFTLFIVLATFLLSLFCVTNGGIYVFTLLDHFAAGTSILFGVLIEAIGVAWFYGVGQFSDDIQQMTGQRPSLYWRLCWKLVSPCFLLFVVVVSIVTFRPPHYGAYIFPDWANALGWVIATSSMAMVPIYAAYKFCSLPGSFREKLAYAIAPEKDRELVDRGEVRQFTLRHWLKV
PTEN del growth: PTEN-deleted cell growth suppression; HCT116 PTEN-null viability, CellTiter-Glo, 60 h; active compounds read low; viability, % at 10 µM; 140,000 compounds, 1.2% hits; AID 827;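 active means viability at or below a set limit, 4 SD under the median of all tested compounds, cut at about 3.7% in these data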;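 further: PTEN knockout HCT116 line with beta catenin targeted HCT116 as companion control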
bCat KO growth: beta-catenin-lacking colon tumor cell growth suppression; 140,000 compounds, 1.5% hits; HCT116 beta-catenin knockout viability, CellTiter-Glo, 60 h; active compounds read low; viability, % at 10 µM;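 active means viability at or under a set limit, the compound median less 4 SD, cut at about 6% in these data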;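 further: 0% = Hyamine 1622 control at 20 µM and 100% = untreated cell control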
Active calls of the source: *; · = no result shown.

SMILES	WT yeast gro inh	DAT uptake mod	PTEN del growth	bCat KO growth
COc1ccc(C(C(=O)NC2CCCCC2)N(C(=O)CCl)c2ccc(OC)cc2)cc1 (centres undefined)	2	·	0.8*	1.4*
O=C(CN1CCN(c2ccccc2F)CC1)NC(=O)NCc1ccco1	3	·	·	·
CCC(=O)Nc1ccc(Br)c(Cl)c1	91*	·	95	92
COCCSc1nnc(NS(=O)(=O)c2ccc(F)cc2)s1	-1	·	·	·
CCn1cc([N+](=O)[O-])c(C(=O)N2N=C(c3ccc4ccccc4c3)CC2c2cc(Br)ccc2O)n1 (centres undefined)	3	1	3.2*	2.4*
Cc1ccccc1NC(=O)/C(=C/c1ccco1)c1ccccc1	-4	-0.07	87	85
CC(=O)Oc1c(Cl)c(N2CCOCC2)c(OC(C)=O)c2ccccc12	15	-0.2	56	49
O=C(Nc1nc2c(s1)CCc1ccccc1-2)c1cccs1	10	-0.67	47	63
Nc1nnc(N)c2ccccc12	-2	·	·	·
CCOC(=O)C1(CC2CCCCO2)CCN(Cc2nc3ccccc3[nH]2)CC1 (centres undefined)	5	·	·	·
COc1cc(OC)c(-c2c3cc(O)c(=O)cc-3oc3cc(O)c(O)cc23)cc1OC	59*	·	79	74
Cc1ccc(-c2cc(C(=O)NCc3ccccn3)c3ccccc3n2)cc1C	12	2	1.9*	3.4*
COc1ccc(CNC(=O)C2CC(c3ccc(F)cc3)=NO2)cc1 (centres undefined)	15	0.55	100	100
CN(C)CCNC(=S)Nc1ccc(F)c(F)c1F	8	·	·	·
CC(C)c1cc(C(N)=O)c(NC(=O)c2cccc(COc3ccc(Cl)cc3)c2)s1	65*	·	31	26
O=[N+]([O-])/C=C/c1cn(Cc2ccc(Cl)cc2)c2ccccc12	72	·	1.9*	10
O=C(O)c1cc(-c2ccc(/C=N/Nc3ccc(Cl)cc3)o2)ccc1Cl	62*	0.68	104	77
CCc1ccc(NC(=S)NC2CCN(Cc3ccccc3)CC2)cc1	23	·	45	43
COC(=O)C(CC(=O)c1ccc(Cl)cc1)c1ccc(C(C)C)cc1 (centres undefined)	70*	0.7	83	97
N#Cc1nc(Cc2cccc3ccccc23)oc1NCc1ccc(F)cc1	71*	0.86	36	53
Brc1ccc2ncc(Br)cc2c1	-3	·	99	93
Cc1ccn2c(Nc3ccccc3)c(-c3ccccn3)nc2c1	73*	·	·	·
CC1(C)Cc2c(C#N)c(N3CCN(C(=O)c4ccco4)CC3)nc(Cc3ccccc3)c2CO1	3	0.85	1.0*	1.5*
CCC(C)(C)n1nnnc1C(c1cc2ccc(OC)cc2[nH]c1=O)N1CCc2ccccc2C1 (centres undefined)	-1	1.7	2.9*	10
CCOC(=O)Nc1sc2c(c1C(=O)OCC)CCC2	-3	-0.54	98	89
SMILES	WT yeast gro inh	DAT uptake mod	PTEN del growth	bCat KO growth
Cn1cc([N+](=O)[O-])c(C(=O)Nc2ccc(C(=O)N3CCCCC3)cc2)n1	7	·	3.5*	4.1*
COc1ccccc1/C=C\C=N\n1c(-c2ccc(Cl)cc2Cl)n[nH]c1=S	65*	·	94	97
COC(=O)c1cn(-c2ccccc2)nc1-c1ccc(OC)cc1	-3	·	·	·
CCCS(=O)(=O)N1CCc2cc(OC)c(OC)cc2C1	6	-8.2*	96	99
Cc1ccc(-c2noc(C3CCCN(C(=O)c4ccc(F)cc4F)C3)n2)cc1 (centres undefined)	7	0.015	66	73
O=[N+]([O-])c1ccc(/C=N/N=C/c2ccc([N+](=O)[O-])o2)o1	31	·	·	·
COc1cc(SC)ccc1C(=O)NCCOc1ccc(Cl)cc1	62*	·	79	82
O=C(c1cccc(S(=O)(=O)N2CCCC2)c1)c1nnc(-c2ccncc2)o1	-13	1.1	107	94
OC(CNCc1cccc(Br)c1)c1ccccc1 (centres undefined)	-16	·	·	·
Cc1cc(NS(=O)(=O)c2ccc(NC(=O)c3ccco3)cc2)no1	-5	2.7*	102	97
COc1cccc(-c2nc(CS(=O)(=O)CC(=O)NCCC(C)C)c(C)o2)c1	4	0.0059	93	92
CC(=O)O[C@@H]1[C@H]2[C@@H](C[C@@H](C)[C@@H]3CCC(=O)[C@@]13C)OC(=O)[C@@H]2C	·	0.11	·	·
CCOc1ccccc1N(CC(=O)Nc1cc(OC)ccc1OC)S(C)(=O)=O	-8	-9.1*	93	94
COc1ccccc1NS(=O)(=O)c1cccc(NC(=O)c2sc3ccccc3c2Cl)c1	8	·	·	·
CCOC(=O)C1CN(S(=O)(=O)c2ccc(OC)cc2)c2cc(S(=O)(=O)CC)ccc2O1 (centres undefined)	-5	-7.9*	100	101
O=C(Cn1c2ccccc2c(=O)c2ccccc21)N/N=C/c1ccc(N2CCCC2)c([N+](=O)[O-])c1	13	·	7	2.7*
Cc1nc(-c2ccc([N+](=O)[O-])cc2)sc1C(=O)O	0	·	·	·
COc1ccc(CCNC(=O)Cn2c(=O)n(-c3ccc(F)cc3)c(=O)c3sccc32)cc1OC	2	·	·	·
CC(=O)N(Cc1ccc(F)cc1)c1cccc(C)c1C	-13	·	·	·
c1ccc2c(c1)CCCC2C1=NCCN1 (centres undefined)	-4	0.45	0.8*	0.8*
CCN=C1SC(C(=O)Nc2ccc(OC)cc2)CC(=O)N1CC (centres undefined)	9	·	·	·
CCOc1ccccc1C(=O)Nc1cnn(Cc2ccc(F)cc2)c1	11	·	110	106
CC(=O)c1sc2nc(-c3cccs3)ccc2c1N	-5	-0.51	87	89
COc1ccc(C(C(=O)NC2CCCC2)N(C(=O)c2ccoc2C)c2ccc(C)cc2)cc1 (centres undefined)	13	0.51	57	60
O=C(Nc1cccc(S(=O)(=O)N2CCCC2)c1)c1ccc2c(=O)n3c(nc2c1)CCCCC3	8	·	25	27
SMILES	WT yeast gro inh	DAT uptake mod	PTEN del growth	bCat KO growth
COc1ccc(Br)cc1-c1noc(-c2ccccc2)n1	15	0.13	71	67
COc1cccc(N2CCN(Cc3nc4ccccc4c(=O)[nH]3)CC2)c1	-4	2.2*	92	98
COC(=O)c1cn(NC(=O)c2ccc([N+](=O)[O-])cc2Cl)c(=O)c2ccccc12	5	·	·	·
Cc1ccc(Nc2nc(N)c([N+](=O)[O-])c(N3CCC(C)CC3)n2)cc1C	95*	·	64	64
Cc1cccc(C)c1NC(=O)C(c1ccccc1)N1CCC1=O (centres undefined)	-11	1.2	94	101
COc1ccc(C=O)cc1CSc1nnc(COc2cccc3cccnc23)o1	67*	0.83	65	72
C(=N\Nc1nc(Nc2ccccc2)nc(Nc2ccccc2)n1)/c1cccnc1	83*	·	·	·
Cn1cc([N+](=O)[O-])c(C(=O)Nc2cc(Oc3cccnc3)cc([N+](=O)[O-])c2)n1	-11	-0.4	0.3*	1.6*
COc1cccc(S(=O)(=O)NCc2ccc(C(=O)Nc3ccc(Cl)c(Cl)c3)cc2)c1	6	-0.31	70	84
O=C(/C=C/c1ccc2c(c1)OCCCO2)c1ccccc1O	67*	·	64	63
COc1ccc(CC(=O)Nc2ccc(-c3noc(-c4ccc(Cl)cc4)n3)cc2)cc1	10	-0.77	0.9*	1.6*
CC(C)(C)CC(C)(C)NC(=O)Nc1cccc([N+](=O)[O-])c1	64*	·	·	·
CCCOC(=O)c1ccc(NC(=O)c2ccccc2[N+](=O)[O-])cc1	14	·	·	·
Cc1ccc(S(=O)(=O)Nc2nc3ccccc3nc2NCc2ccco2)cc1	18	1.4	57	52

Source: PubChem (several laboratories)
